Data on 20 molecules can be found in PubChem BioAssay (NCI).

Structures are written as SMILES. This is part of a sample that, as a whole, favours compounds with a hit. Of some 79,000 tested, about 15% had one in any assay. A number with no mark means an inactive call. Calls of active or inactive are those of the source. Cut-off read from the data, not from the text of the source: active = growth inhibition above about 70%; inactive = the rest.

Assay [1] is described as follows: NCI Yeast Anticancer Drug Screen. Data for the rad50 strain (AID 155).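 Note: 0% = growth of vehicle-only cultures of the same strain.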 The following applies: S. cerevisiae rad50 strain growth inhibition; at 50.0 µM; hits give high values. Put shortly: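 Cells are treated with compound, grown, and their growth is then scored against vehicle-only cultures of the same repair-deficient yeast strain.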
A short description of assay [2]: NCI Yeast Anticancer Drug Screen. Data for the mec2-1 strain (AID 157). The note with it: S. cerevisiae mec2-1 strain, at 50.0 µM, hits give high values. Put shortly:
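mec2-1 yeast strain, carrying an alteration in DNA damage repair or cell cycle control, was exposed to compounds; growth inhibition was measured relative to vehicle-treated controls.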

Assay [3] can be described thus: NCI Yeast Anticancer Drug Screen. Data for the sgs1 mgt1 strain (AID 161).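 Note: 0% = growth of cultures given vehicle only.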 The note with it: S. cerevisiae sgs1 mgt1 strain, at 50.0 µM, hits give high values. The method in brief:
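Yeast cells carrying a defined DNA-repair defect were exposed to test compounds. Growth inhibition was measured relative to vehicle-treated controls.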

Assay [4] can be described thus: NCI Yeast Anticancer Drug Screen. Data for the cln2 rad14 strain (AID 165).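 Note: 0% = growth equal to vehicle treated cultures.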 The note with it: S. cerevisiae cln2 rad14 strain, at 50.0 µM, hits give high values. The method in brief: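 Yeast carrying cln2 and rad14 alterations (cell cycle control and DNA damage repair) were exposed to compounds. Growth inhibition was measured against vehicle-treated controls.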
A short description of assay [5]: NCI Yeast Anticancer Drug Screen. Data for the bub3 strain (AID 167). The following applies: S. cerevisiae bub3 mutant strain, at 50.0 µM, hits give high values. Put shortly: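 Part of a panel of yeast mutants defective in DNA damage repair or cell cycle regulation. Each strain is grown with compound, and inhibition is calculated relative to solvent-treated cultures.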

Assay [6] in a line: NCI Yeast Anticancer Drug Screen. Data for the mlh1 rad18 strain (AID 175). The following applies: S. cerevisiae mlh1 rad18 strain growth inhibition; at 50.0 µM; hits give high values. Put shortly:
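Growth inhibition of the yeast strain was measured after compound exposure and expressed relative to vehicle-treated controls. The strain carries defined defects in DNA damage repair.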

Regarding `O=C1NC(=O)N2CC(CI)OC2C1c1ccccc1` (stereo not given), the growth inhibition is 0.25% in assay [1]; 12.8% in assay [2]; 10.2% in assay [3]; 6.55% in assay [4]; -6.6% in assay [5]; 11.4% in assay [6].

For `O=C1CN(c2cccc(Cl)c2)C(=O)CN1/N=C/c1ccc(O)c(O)c1`, the growth inhibition in assay [1] was -29.1%; in assay [2] it was 0.15%; in assay [3] it was 3.45%; in assay [4] it was -6.95%; in assay [5], 46%; in assay [6] it was -8.9%.

As for `COc1ccc(N2C(=O)C3c4[nH]c5ccccc5c4C4CCC(C(C)(C)C)CC4C3C2=O)cc1OC` (stereo not given), the growth inhibition in assay [1] was 46.8%; in assay [2], 18.4%; in assay [3] it was 14.8%; in assay [4] it was -3.4%; in assay [5], 44.2%; in assay [6] it was 38.1%.

For `Cc1nc2ccc(Br)cc2c(=O)n1-c1ccc(N=Cc2ccccc2Cl)cc1`, the growth inhibition in assay [1] is 49.8%; in assay [2] it was 16.5%; in assay [3], 26.6%; in assay [4] it was 19.6%; in assay [5], 2.6%; in assay [6], 34.8%.

For the molecule `N#C/C(N)=C(\C#N)N=CN`, the growth inhibition in assay [1] is -5.5%; in assay [2], 5.5%; in assay [3] it was -7.1%; in assay [4] it was 34%; in assay [5], -22.3%; in assay [6], -27.9%.

Take `O=c1[nH]c2cc(Cl)ccc2nc1/C=C(\O)c1ccc2ccccc2c1`: the growth inhibition in assay [1] was 27.2%; in assay [2], -5.2%; in assay [3], -6.3%; in assay [4] it was -3.85%; in assay [5] it was -16.6%; in assay [6] it was 25.4%.

Consider `C=C(C)C1CCC2(C)CC3C(=C)CC(O)C(O)C3(C)CCC12` (stereo not given), for which the growth inhibition is 48.2% in assay [1]; 88.8% (active) in assay [2]; 90.8% (active) in assay [3]; 90% (active) in assay [4]; 90.2% (active) in assay [5]; 89.5% (active) in assay [6].

Regarding `COc1ccc2c(CCn3ccccc3=O)cccc2c1`, the growth inhibition in assay [1] was -13.3%; in assay [2] it was -8.5%; in assay [3], 7.55%; in assay [4], -13.9%; in assay [5], 44.9%; in assay [6], -11.2%.

On to `C=CCCCC1(c2ccccc2)C(=O)Oc2ccccc21` (stereo not given), for which the growth inhibition in assay [1] is 29.6%; in assay [2], 2.55%; in assay [3], -0.55%; in assay [4], 15.6%; in assay [5], 12.8%; in assay [6] it was -2.75%.

`CO/N=C(\C([O-])=N\[n+]1cnn(CC(=O)OC(C)(C)C)c1)c1csc(NC(c2ccccc2)(c2ccccc2)c2ccccc2)n1`: the growth inhibition is 39.5% in assay [1]; 0.75% in assay [2]; 11.1% in assay [3]; 8.3% in assay [4]; 15.3% in assay [5]; -10.1% in assay [6].

As to `NCCCOCCO`, the growth inhibition in assay [1] is -2.9%; in assay [2] it was -0.5%; in assay [3], -8.4%; in assay [4], 8.3%; in assay [5] it was 16.4%; in assay [6], 4.35%.

As to `C[n+]1cccc(/C=C/c2ccc3cccc(O)c3n2)c1`, the growth inhibition is 4% in assay [1]; -3.75% in assay [2]; -12.7% in assay [3]; -2.65% in assay [4]; -42.4% in assay [5]; 8.35% in assay [6].

With `Brc1ccccc1N=Nc1ccccc1Br`, the growth inhibition was -13.6% in assay [1]; 3.95% in assay [2]; 0.6% in assay [3]; -18.6% in assay [4]; -8.5% in assay [5]; -20.5% in assay [6].

Take `C=CC(O)C(O)C=C` (stereo not given): the growth inhibition is 15.1% in assay [1]; -9% in assay [2]; 20.4% in assay [3]; 8.25% in assay [4]; 12.9% in assay [5]; 17.2% in assay [6].

Consider `O=C(NC(=O)c1c(F)cccc1F)Nc1ccc(Cl)nc1`, for which the growth inhibition in assay [1] is 8.75%; in assay [2], 5.95%; in assay [3], -0.2%; in assay [4], 2.3%; in assay [5], 21.9%; in assay [6] it was 10.1%.

`CC(C)CCN(CC(C)C)C(=O)c1ccc([N+](=O)[O-])cc1` (tested in a mixture with another compound): the growth inhibition in assay [1] is 16.1%; in assay [2] it was 0.6%; in assay [3], 8.75%; in assay [4] it was -3.25%; in assay [5], -5.6%; in assay [6] it was 14.1%.

For `C(=C\c1nc2ncccn2n1)/c1ccccc1`, the growth inhibition was 16.4% in assay [1]; -2.75% in assay [2]; 6.55% in assay [3]; -20.9% in assay [4]; 4.6% in assay [5]; -14.3% in assay [6].

As to `Cc1ccc(C(C)C)c(O)c1NC(=S)N/N=C\c1cc(Cl)ccc1O`, the growth inhibition in assay [1] is -4.55%; in assay [2] it was 22.8%; in assay [3], -13.9%; in assay [4], 7.6%; in assay [5], -14.2%; in assay [6], 17.4%.

Regarding `CC(C)(C)c1ccc(SC(=O)Nc2cccc(Cl)c2Cl)cc1`, the growth inhibition in assay [1] was 8.35%; in assay [2] it was 14.3%; in assay [3], 18.1%; in assay [4], 13.8%; in assay [5], 24.4%; in assay [6], 20.9%.

As for `O=C(O)/C=C/c1ccccc1Cl`, the growth inhibition in assay [1] was -9.7%; in assay [2], 10.1%; in assay [3] it was -1.3%; in assay [4], -25.8%; in assay [5], 0.8%; in assay [6] it was -9.9%.
